Measured values from PubChem BioAssay (Tox21).
Unmarked numbers belong to inactive results. Unless noted, the call rests on the fitted dose curve. Records with an inconclusive call do not appear.

Test system: not listed separately
Experiment: qHTS assay to identify small molecule agonists of the sonic hedgehog signaling (Shh) pathway (AID 1259368);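 further: NIH/3T3-derived 3T3Gli1-Luc cells carrying a stable Gli1-driven firefly luciferase reporter; nearly all actives have a fitted effect of over 15% in size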
Details: NIH/3T3 Gli1-Luc reporter, luciferase, 24 h, stronger effect = higher value; series mostly up to 92.4 µM; activity change: at the top concentration
Procedure, shortened: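 Mouse fibroblast (NIH/3T3) reporter cells with stably integrated Gli1-Luc were treated 24 hr with compound; firefly luciferase luminescence served as the read-out.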
On the % scale 0 is the no-effect control and ±100 the full control effect.

SMILES | activity change
CCOC(=O)CC(=O)c1ccccc1 | -0.497%
O=S(=O)(O)CCN1CCN(CCO)CC1 | -0.22%
CC(COC(C)(C)C)OCCCO (stereo unspecified) | -5.93%
O=C(O)c1ccc(Cl)cc1Cl | 0.811%
CC(C)CCCCOC(=O)c1ccccc1C(=O)OCCCCC(C)C | -1.27%
COc1ccc(-c2cc(=O)c3c(O)cc(O[C@@H]4O[C@H](CO[C@@H]5O[C@@H](C)[C@H](O)[C@@H](O)[C@H]5O)[C@@H](O)[C@H](O)[C@H]4O)cc3o2)cc1O | -0.0541% [at 42.5 µM]
CC(C)N(c1ccccc1)C(C)C | 0.0109%
O=Cc1ccc(Cl)c(Cl)c1 | 0.676%
CC(C)=CCOC(=O)c1ccccc1 | 0.255%
CCC(C=O)CC | -7.55%
CC(N)C(=O)OC(C)(C)Cc1ccc(Cl)cc1 (stereo unspecified) | 0.0476% [at 42.5 µM]
Nc1nnc(-c2cccc(Cl)c2Cl)c(N)n1 | -0.0094% [at 42.5 µM]
CC1(C)S[C@@H]2[C@H](N=CN3CCCCCC3)C(=O)N2[C@H]1C(=O)O | -0.223% [at 42.5 µM]
C#CC(C)N(C)C(=O)Nc1ccc(Cl)cc1 (stereo unspecified) | 10.1%
O=S(=O)(O)c1cc(O)c2ccc(Nc3ccccc3)cc2c1 | -0.706%
CCCC/C=C\CCCCCCCCCC=O | -0.0697%
C[C@@H](Oc1ccc(CNC(=O)c2cccnc2Oc2ccc3c(c2)OCO3)c(F)c1)C(=O)O | 0.423%
COc1cc(C(=S)N2CCOCC2)cc(OC)c1OC | -0.225% [at 42.5 µM]
Cc1ccsc1/C=C/C1=NCCCN1C | 0.202% [at 42.5 µM]

SMILES | activity change
OCCCCC(O)CO (stereo unspecified) | -0.0416%
NNc1nnc(NN)c2ccccc12 | 5.69% [at 42.5 µM]
CC(CN)CC(C)(C)CCN (stereo unspecified) | -1.35% [at 240 µM]
CCCCCCCCCCCCCC | 0.169%
O=P(O)(O)OP(=O)(O)O | -0.0838%
CC(=O)CCCCn1c(=O)c2c(ncn2C)n(C)c1=O | -0.0765% [at 42.5 µM]
CC(=O)N[C@@H](CCC(=O)O)C(=O)O | -0.188% [at 42.5 µM]
Cc1ccccc1OCC(O)CO (stereo unspecified) | 0.117% [at 42.5 µM]
C=C1CC/C=C(\C)CC[C@@H]2[C@@H]1CC2(C)C | -0.234%
CCCOC(OCCC)OCCC | 0.414%
CN(C)c1ccc(C=O)cc1 | -1.14%
c1ccc2c(c1)ccc1c3ccccc3ccc21 | 7.28% [at 42.5 µM]
NCCS | 0.209% [at 42.5 µM]
COCCOCCOCCOCCOCCO | 0.147%
O=C1CC(c2ccc(Cl)cc2)CC(=O)N1 | 0.0683% [at 42.5 µM]
O=C1CCCC(=O)O1 | -2.65%
CC(=O)Nc1ccc(S(=O)(=O)Cl)cc1 | -1.91%
CCCCN | -0.251% [at 42.5 µM]

Test system: not listed separately
Experiment: qHTS assay to identify small molecule antagonists of the sonic hedgehog signaling (Shh) pathway (AID 1259369); further: nearly all actives have a fitted effect of over 45% in size
Details: NIH/3T3 Gli1-Luc reporter, Shh antagonist, luminescence 24 h; series mostly up to 92.4 µM; activity change, negative = inhibition: at the top concentration
Procedure, shortened: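 Conditioned medium drives Shh signalling in 3T3Gli1-Luc cells; compounds in DMSO co-applied, 24hr at 37 C, then luciferase luminescence.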

SMILES | activity change, negative = inhibition
CCOC(=O)CC(=O)c1ccccc1 | 14.6%
O=S(=O)(O)CCN1CCN(CCO)CC1 | 13.6%
CC(COC(C)(C)C)OCCCO (stereo unspecified) | -8.5%
O=C(O)c1ccc(Cl)cc1Cl | 3.64%
CC(C)CCCCOC(=O)c1ccccc1C(=O)OCCCCC(C)C | 1.85%
COc1ccc(-c2cc(=O)c3c(O)cc(O[C@@H]4O[C@H](CO[C@@H]5O[C@@H](C)[C@H](O)[C@@H](O)[C@H]5O)[C@@H](O)[C@H](O)[C@H]4O)cc3o2)cc1O | 38.8% [at 42.5 µM]
CC(C)N(c1ccccc1)C(C)C | 13.5%
O=Cc1ccc(Cl)c(Cl)c1 | 6.73%
CC(C)=CCOC(=O)c1ccccc1 | 8.32%
CCC(C=O)CC | -1.31%
CC(N)C(=O)OC(C)(C)Cc1ccc(Cl)cc1 (stereo unspecified) | -6.29% [at 42.5 µM]
Nc1nnc(-c2cccc(Cl)c2Cl)c(N)n1 | -3.44% [at 42.5 µM]
CC1(C)S[C@@H]2[C@H](N=CN3CCCCCC3)C(=O)N2[C@H]1C(=O)O | -2.25% [at 42.5 µM]
C#CC(C)N(C)C(=O)Nc1ccc(Cl)cc1 (stereo unspecified) | 0%
O=S(=O)(O)c1cc(O)c2ccc(Nc3ccccc3)cc2c1 | 0%
CCCC/C=C\CCCCCCCCCC=O | 0%
C[C@@H](Oc1ccc(CNC(=O)c2cccnc2Oc2ccc3c(c2)OCO3)c(F)c1)C(=O)O | -14.7%
COc1cc(C(=S)N2CCOCC2)cc(OC)c1OC | 22.6% [at 42.5 µM]
Cc1ccsc1/C=C/C1=NCCCN1C | -1.97% [at 42.5 µM]

SMILES | activity change, negative = inhibition
OCCCCC(O)CO (stereo unspecified) | 20%
NNc1nnc(NN)c2ccccc12 | 14.6% [at 42.5 µM]
CC(CN)CC(C)(C)CCN (stereo unspecified) | -27.1% [at 240 µM]
CCCCCCCCCCCCCC | 1.25%
O=P(O)(O)OP(=O)(O)O | 9.53%
CC(=O)CCCCn1c(=O)c2c(ncn2C)n(C)c1=O | 4.92% [at 42.5 µM]
CC(=O)N[C@@H](CCC(=O)O)C(=O)O | 5.1% [at 42.5 µM]
Cc1ccccc1OCC(O)CO (stereo unspecified) | 14.6% [at 42.5 µM]
C=C1CC/C=C(\C)CC[C@@H]2[C@@H]1CC2(C)C | 0%
CCCOC(OCCC)OCCC | 0%
CN(C)c1ccc(C=O)cc1 | 9.39%
c1ccc2c(c1)ccc1c3ccccc3ccc21 | 15.7% [at 42.5 µM]
NCCS | 8.2% [at 42.5 µM]
COCCOCCOCCOCCOCCO | 12.3%
O=C1CC(c2ccc(Cl)cc2)CC(=O)N1 | -9.42% [at 42.5 µM]
O=C1CCCC(=O)O1 | -20.2%
CC(=O)Nc1ccc(S(=O)(=O)Cl)cc1 | 9.87%
CCCCN | 1.35% [at 42.5 µM]

Target: Estrogen receptor beta (Homo sapiens) (UniProt Q92731)
Experiment: qHTS assay to identify small molecule agonists of the estrogen receptor beta (ER-beta) signaling pathway (AID 1259377; active means well fitted activation curve with a large enough effect in the signal ratio in the repeat runs, not every such curve was filed as active; the % refers to the signal ratio)
Details: ER-beta-UAS-bla HEK293T, beta-lactamase FRET ratio, 16 h; series mostly up to 92.4 µM; activation: at the top concentration
Procedure, shortened: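 Screening used GripTite ER-beta-UAS-bla cells held in 2% charcoal-stripped FBS medium. After overnight (16 hr) compound incubation at 37C, beta-lactamase activity was detected with a FRET substrate by fluorescence.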

Estrogen receptor beta (Homo sapiens), sequence (Q92731 whole entry, looked up): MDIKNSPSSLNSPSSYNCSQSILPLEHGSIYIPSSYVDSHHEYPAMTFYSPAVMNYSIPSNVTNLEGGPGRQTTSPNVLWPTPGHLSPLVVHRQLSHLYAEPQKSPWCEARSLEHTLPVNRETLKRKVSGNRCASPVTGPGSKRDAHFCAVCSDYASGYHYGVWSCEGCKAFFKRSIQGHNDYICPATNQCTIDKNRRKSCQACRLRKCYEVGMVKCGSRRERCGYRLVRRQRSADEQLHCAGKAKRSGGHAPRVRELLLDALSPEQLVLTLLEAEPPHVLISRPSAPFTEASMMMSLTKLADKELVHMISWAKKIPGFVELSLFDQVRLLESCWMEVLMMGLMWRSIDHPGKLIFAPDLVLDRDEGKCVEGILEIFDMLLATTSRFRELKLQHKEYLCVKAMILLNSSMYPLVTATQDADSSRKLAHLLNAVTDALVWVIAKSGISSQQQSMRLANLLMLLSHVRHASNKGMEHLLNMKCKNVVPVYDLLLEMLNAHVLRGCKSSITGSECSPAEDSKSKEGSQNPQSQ

SMILES | activation
CCOC(=O)CC(=O)c1ccccc1 | -1.05%
O=S(=O)(O)CCN1CCN(CCO)CC1 | -0.723%
CC(COC(C)(C)C)OCCCO (stereo unspecified) | -1.48%
O=C(O)c1ccc(Cl)cc1Cl | 5.66%
CC(C)CCCCOC(=O)c1ccccc1C(=O)OCCCCC(C)C | -0.595%
COc1ccc(-c2cc(=O)c3c(O)cc(O[C@@H]4O[C@H](CO[C@@H]5O[C@@H](C)[C@H](O)[C@@H](O)[C@H]5O)[C@@H](O)[C@H](O)[C@H]4O)cc3o2)cc1O | -1.91% [at 42.5 µM]
CC(C)N(c1ccccc1)C(C)C | -0.789%
O=Cc1ccc(Cl)c(Cl)c1 | 1.27%
CC(C)=CCOC(=O)c1ccccc1 | 9.99%
CCC(C=O)CC | 0.356%
CC(N)C(=O)OC(C)(C)Cc1ccc(Cl)cc1 (stereo unspecified) | 2.49% [at 42.5 µM]
Nc1nnc(-c2cccc(Cl)c2Cl)c(N)n1 | 1.64% [at 42.5 µM]
CC1(C)S[C@@H]2[C@H](N=CN3CCCCCC3)C(=O)N2[C@H]1C(=O)O | 4.53% [at 42.5 µM]
C#CC(C)N(C)C(=O)Nc1ccc(Cl)cc1 (stereo unspecified) | -1.53%
O=S(=O)(O)c1cc(O)c2ccc(Nc3ccccc3)cc2c1 | -4.79%
CCCC/C=C\CCCCCCCCCC=O | 9.14%
C[C@@H](Oc1ccc(CNC(=O)c2cccnc2Oc2ccc3c(c2)OCO3)c(F)c1)C(=O)O | 0.566%
COc1cc(C(=S)N2CCOCC2)cc(OC)c1OC | 8.65% [at 42.5 µM]
Cc1ccsc1/C=C/C1=NCCCN1C | 0.33% [at 42.5 µM]

SMILES | activation
OCCCCC(O)CO (stereo unspecified) | 1.9%
NNc1nnc(NN)c2ccccc12 | 1.43% [at 42.5 µM]
CC(CN)CC(C)(C)CCN (stereo unspecified) | 1.1% [at 240 µM]
CCCCCCCCCCCCCC | -0.449%
O=P(O)(O)OP(=O)(O)O | -1.15%
CC(=O)CCCCn1c(=O)c2c(ncn2C)n(C)c1=O | 0.0251% [at 42.5 µM]
CC(=O)N[C@@H](CCC(=O)O)C(=O)O | 2.75% [at 42.5 µM]
Cc1ccccc1OCC(O)CO (stereo unspecified) | -0.845% [at 42.5 µM]
C=C1CC/C=C(\C)CC[C@@H]2[C@@H]1CC2(C)C | 1.03%
CCCOC(OCCC)OCCC | 2.74%
CN(C)c1ccc(C=O)cc1 | 4.05%
c1ccc2c(c1)ccc1c3ccccc3ccc21 | 3.3% [at 42.5 µM]
NCCS | 5.78% [at 42.5 µM]
COCCOCCOCCOCCOCCO | 2.24%
O=C1CC(c2ccc(Cl)cc2)CC(=O)N1 | 1.55% [at 42.5 µM]
O=C1CCCC(=O)O1 | 9.29%
CC(=O)Nc1ccc(S(=O)(=O)Cl)cc1 | -0.0545%
CCCCN | 5.71% [at 42.5 µM]
